Source: PubChem BioAssay (National Center for Advancing Translational Sciences (NCATS))
Sampled rows, rich in hits. Any-hit rate of the full collection: about 5.8%.
KB-3-1 cytotox: kills parental KB-3-1 adenocarcinoma cells | KB-3-1 viability, CellTiter-Glo ATP luminescence, 72 h | Potency, µM (highest dose often 46.1 µM), hits mostly cytotoxic | actives 1.4% (n = 400,000) | AID 1347075; note: % is set by controls: 0 for no effect and ±100 for the full control effect; nearly all actives have a fitted effect of over 60% in size
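Luminescent ATP read-out (CellTiter-Glo) measures survival of drug-naive KB-3-1 cells after 72 h compound exposure at 37 °C. Titration series was screened from lowest to highest concentration, with DMSO vehicle plates as background controls.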
SW480 rereplic: DNA re-replication induction in SW480 cells; SW480 DNA re-replication, Hoechst DNA content imaging, 48 h; Potency, µM (doses to about 46.1 µM), for the others: at the top dose re-replication activation, usual class: activators; actives 1.8% (n = 340,000); note: % of control where 0% means no effect; nearly all actives have a fitted effect of over 55% in size
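Hoechst fluorescence of nuclei (405 nm excitation, 500-530 nm emission) measured by plate-scanning imager after 48 hr compound exposure at 37 C; re-replication scored as increased number of nuclei with elevated intensity.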
PINK1 modulator: changes PINK1 expression; PINK1 immunofluorescence, high-content cytometry, 24 h; Potency, µM (highest dose often 76.6 µM), without a hit: at the highest dose activation (PINK1 increase), actives largely listed as activators; actives 0.2% (n = 410,000); active = well fitted activation curve with a large enough effect; inconclusive = small, poorly fitted or top-dose-only effect; cell line not stated here; note: % of control where 0% means no effect; nearly all actives have a fitted effect of over 65% in size
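Readout is PINK1 immunofluorescence, quantified alongside mitochondrial, cell and nuclear markers by laser-scanning microplate cytometry. Cells from a stable line were exposed to compound titrations (5 concentrations) for 24 hours, with CCCP controls.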
12-LOX inh: blocks human arachidonate 12S-lipoxygenase; actives 1.1% (n = 580,000); purified 12hLO, xylenol orange hydroperoxide absorbance; P18054; Potency, µM (titrated, usually from 108 µM), inactives show top-dose activity change, negative = inhibition, usual class: inhibitors; AID 1671190; note: % is set by controls: 0 for no effect and ±100 for the full control effect
Target sequence (P18054 whole entry, looked up): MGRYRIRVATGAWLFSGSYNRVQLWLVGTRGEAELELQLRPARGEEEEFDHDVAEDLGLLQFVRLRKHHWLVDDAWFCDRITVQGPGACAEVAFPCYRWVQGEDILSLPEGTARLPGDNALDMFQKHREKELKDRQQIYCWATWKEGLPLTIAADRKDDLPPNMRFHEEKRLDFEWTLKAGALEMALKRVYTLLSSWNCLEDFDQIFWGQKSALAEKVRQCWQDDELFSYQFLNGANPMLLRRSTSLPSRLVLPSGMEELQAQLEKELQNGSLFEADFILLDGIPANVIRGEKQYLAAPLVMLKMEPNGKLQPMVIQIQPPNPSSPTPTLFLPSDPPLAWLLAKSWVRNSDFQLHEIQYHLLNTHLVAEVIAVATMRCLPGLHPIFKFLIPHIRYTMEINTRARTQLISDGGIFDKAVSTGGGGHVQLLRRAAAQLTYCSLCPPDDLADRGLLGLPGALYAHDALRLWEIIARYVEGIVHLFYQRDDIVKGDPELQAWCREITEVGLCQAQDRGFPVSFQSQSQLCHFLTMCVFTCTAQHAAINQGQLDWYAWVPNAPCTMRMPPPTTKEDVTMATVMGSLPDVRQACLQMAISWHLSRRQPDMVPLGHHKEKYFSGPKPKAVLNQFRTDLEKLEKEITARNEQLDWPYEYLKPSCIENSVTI
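Purified human 12hLO (150 nM final) in 25 mM Hepes, 0.01% Triton X-100, pH 7.0 was preincubated 15 min at room temperature with compound. Then 40 uM arachidonic acid was added, 30 min. Hydroperoxide was read by Fe-XO absorbance ratio 573/405 nm.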
MCF10A rerep: inducers of DNA re-replication in MCF 10A breast cells. actives 2.9% (n = 350,000). MCF 10A DNA re-replication, Hoechst nuclear intensity, 48 h. Potency, µM (titrated, usually from 46.1 µM), for the others: top-dose activity, positive = re-replication, usual class: activators; note: % of control where 0% means no effect; nearly all actives have a fitted effect of over 50% in size
KB-V1 MDR tox: kills drug-selected multidrug resistant KB-V1 cells | KB-V1 MDR cells viability, CellTiter-Glo, 72 h | Potency, µM (top dose mostly 46.1 µM), most hits filed as cytotoxic | actives 3.4% (n = 400,000) | AID 1347076; note: % is set by controls: 0 for no effect and ±100 for the full control effect; nearly all actives have a fitted effect of over 60% in size
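qHTS viability screen in drug-selected KB-V1 MDR cells: 72 h compound treatment at 37 degrees C, ATP luminescence end point.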
* marks the source's active call; other numbers are inactive results; i = inactive; ? = inconclusive; · = not tested or not shown; [ ] = another dose, or the depositor's remark. Unless noted, calls come from the whole dose curve; as a rule, active = well fitted curve in the direction sought with a large enough effect; inconclusive = small, poorly fitted or top-dose-only effect, or another doubt; inactive = no such curve, though single readings can be large; an effect the other way counts as inactive or inconclusive. Potency is the fitted concentration of half-maximal effect.

SMILES	KB-3-1 cytotox	SW480 rereplic	PINK1 modulator	12-LOX inh	MCF10A rerep	KB-V1 MDR tox
O=C(Nc1nccs1)c1ccc(-c2ccc(Cl)cc2)o1	i	-1%	4%	2%	5%	i
COc1ccccc1-n1c(SCC(=O)c2ccc(O)cc2O)nc2cc([N+](=O)[O-])ccc21	i	-6%	?	?	?	16µM*
CC(C)COC(=O)c1ccc2c(c1O)C(=O)c1ccccc1C2=O	i	?	1%	0%	?	15µM*
Cn1c(/C=N/O)nc2ccccc21	i	-9%	2%	1%	2%	i
Cc1ccc(Cl)cc1OCC(=O)NCCOC(=O)Nc1sc(=S)n(C)c1C	?	2%	3%	3%	17%	13µM*
Cc1ccc2nc(/C(C#N)=C\c3ccc([N+](=O)[O-])o3)[nH]c2c1	i	?	?	-14%	9.2µM*	i
CCc1nc2c(c(-c3ccc(OC)cc3)n1)CN(C(=O)c1ccccc1F)CC2	·	·	·	-5%[6.33 µM]	·	·
Cc1cccc(N2CCN(C(=O)CC(NC(=O)c3ccccc3)c3ccccc3)CC2C)c1 (centres undefined)	?	-30%	0%	-24%	2%	3.7µM*
CC1(C)N=C(N)N=C(N)N1c1cccc(CC(=O)Nc2ccccc2)c1	i	·	-1%	8%	·	i
Cc1nc(SCC(=O)N(CC(C)C)C2CCS(=O)(=O)C2)c2c(C)c(C)sc2n1 (centres undefined)	?	-6%	-1%	204%	2%	3.7µM*
Cc1cccc[n+]1Cc1ccccc1	·	·	·	16µM*	·	·
Fc1ccccc1Nc1cnc2ccc(-c3ccccc3)nn12	·	·	·	-1%[176 µM]	·	·
CC(C)c1cc(=O)oc2cc(OCC(=O)Nc3ccc(C(N)=O)cc3)ccc12	·	·	·	0%	·	·
CSc1cccc(NC(=O)c2ccc(C)c(F)c2)c1	·	·	·	20%	·	·
Cc1cc(NC(=S)N(Cc2ccc(Cl)cc2)Cc2ccc(C(=O)O)cc2)ccc1Cl	i	0%	1%	40µM*	?	i
c1ccc2sc(NC3=NCN(C4CCCCCC4)CN3)nc2c1	?	-12%	13%[38.3 µM]	1%	2%	21µM*
O=C(N/N=C/c1ccc(N2CCOCC2)o1)c1cccc(C(F)(F)F)c1	i	?	0%	-16%	21µM*	i
O=C(CSc1nnnn1C1CCCCC1)NC(c1ccccc1)c1cccs1 (centres undefined)	·	·	·	-3%	·	·
O=C(NC(=S)Nc1ccc(N2CCOCC2)cc1)c1ccc(Cl)cc1	i	1%	18%	-10%	2%	i
CCN(CC)c1nc(C#N)cc(-c2ccc(OC)cc2)n1	7.3µM*	12µM*	4%	-35%	15µM*	5.8µM*
Cc1cccc(NC(=O)c2ccc(S(=O)(=O)NCc3ccco3)cc2)n1	i	11%	3%	?	10%	?
CCC(CC)NC(=O)c1ccc(N(C)C)cc1	·	·	·	2%	·	·
CCN(CC)CCNC(=O)c1nc2c3c4c(sc3nc(C)n2n1)CCC4	·	·	·	7%	·	·
O=C(CSc1nnnn1-c1ccccc1)N1CCc2ccccc2C1	i	-4%	0%[38.3 µM]	-8%	21%	15µM*
O=C1OCC2=C1C(c1ccc3c(c1)OCO3)CC(=O)N2c1ccc(F)cc1 (centres undefined)	·	·	·	42%	·	·
SMILES	KB-3-1 cytotox	SW480 rereplic	PINK1 modulator	12-LOX inh	MCF10A rerep	KB-V1 MDR tox
CCOC(=O)C1C(=O)C=C(/C=C/c2ccccc2)CC1c1ccc(Cl)cc1 (centres undefined)	i	?	2%[38.3 µM]	29%	3%	16µM*
CCOc1cc(/C=C\c2[nH]c(=O)[nH]c(=O)c2[N+](=O)[O-])ccc1OC(C)CC (centres undefined)	i	23µM*	-3%[38.3 µM]	8%	?	i
CN(C)c1oc(-c2ccccc2Cl)nc1S(=O)(=O)c1ccc2c(c1)OCCO2	·	·	·	-8%	·	·
COc1ccc(C2NC(=O)N(C)C3=C2C(=O)N(c2ccc(Br)cc2)C3)cc1 (centres undefined)	i	·	0%	?	·	i
CN(C)Cc1ccc2c(c1)c(OC(C)(C)C(=O)NCCN1CCOCC1)nn2Cc1ccccc1	·	·	·	43%	·	·
CCc1cc(C(=O)Nc2c(C)nn(Cc3ccccc3Cl)c2C)no1	i	·	12%	-7%	·	i
COc1ccc(S(=O)(=O)N2CCc3ccccc32)cc1C(=O)Nc1ccc(NC(C)=O)cc1	i	?	7%	20%	23µM*	i
c1ccc2c(C(c3c[nH]c4ccccc34)c3c[nH]c4ccccc34)c[nH]c2c1	?	·	2%	·	·	i
COc1ccc(/C=N/NC(=O)CCn2c3ccccc3c3ccccc32)cc1OC	i	2%	13%	-27%	5%	i
C(=N\Nc1cccc2cccnc12)/c1c[nH]c2ccccc12	·	·	·	32µM*	·	·
